Screening data (PubChem)
KCNH2 WT inh – qHTS for Inhibitors of KCHN2 3.1: Wildtype qHTS; AID 720551, 2013; activity change, % at 1.84 µM; Voltage-gated inwardly rectifying potassium channel KCNH2 (Homo sapiens), Q12809; actives 0.37% (n = 340,000); U2OS, BacMam KCNH2, thallium flux FluxOr; active compounds read low;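 active = maximum activity change below -70%; inconclusive = maximum activity change between -70% and -50%; inactive = maximum activity change above -50%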; note: % is set by controls: 0 for no effect and ±100 for the full control effect
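U2OS cells transduced with wild-type KCNH2 virus are loaded with FluxOr dye for 45 min, and thallium flux is measured in kinetic reads before and after stimulation buffer. Rate constants are normalized to DMSO controls.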
KB-3-1 cytotox – qHTS assay for MDR1-selective chemotherapeutics: Primary screen using the parental adenocarcinoma cell KB-3-1; KB-3-1 viability, CellTiter-Glo ATP luminescence, 72 h; Potency, µM (doses to about 46.1 µM), usual class: cytotoxic; actives 1.4% (n = 400,000); AID 1347075, 2019; note: potency is the fitted concentration of half-maximal effect; % is set by controls: 0 for no effect and ±100 for the full control effect; nearly all actives have a fitted effect of over 60% in size
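Cytotoxicity in the drug-sensitive parental line KB-3-1 was scored as loss of CellTiter-Glo luminescence following 72 h incubation with compound. Values come from curve fitting of normalized concentration-response data.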
KB-V1 MDR tox – qHTS assay for MDR1-selective chemotherapeutics: Primary screen using the drug-selected MDR subline cells KB-V1; AID 1347076, 2019; KB-V1 MDR cells viability, CellTiter-Glo, 72 h; Potency, µM (top dose mostly 46.1 µM), most hits filed as cytotoxic; actives 3.4% (n = 400,000); note: potency is the fitted concentration of half-maximal effect; % is set by controls: 0 for no effect and ±100 for the full control effect; nearly all actives have a fitted effect of over 60% in size
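Cytotoxicity toward P-gp-expressing KB-V1 cells was determined as loss of CellTiter-Glo luminescence after 72 h at 37 degrees C. Compounds were tested in quantitative HTS format across a concentration range, with curves fitted to normalized data.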
KCNH2 3.1 inh – qHTS for Inhibitors of KCHN2 3.1: Mutant qHTS. Potassium voltage-gated channel subfamily H member 2, brain isoform KCNH2 3.1 (human). U2OS KCNH2 3.1, thallium flux FluxOr; active compounds read low. activity change, % (tested at about 1.8 µM). actives 0.95% (n = 340,000);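 active = maximum activity change below -70%; inconclusive = maximum activity change from -70% to -50%; inactive = maximum activity change above -50%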;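 note: thallium influx rate constant from kinetic fluorescence after stimulation buffer; % is set by controls: 0 for no effect and ±100 for the full control effect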
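Measured as rate of thallium-driven FluxOr signal in transduced U2OS cells carrying the 3.1 channel, read kinetically for 2 min upon stimulation; values are rate constants scaled to DMSO control wells.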
MCF10A rereplic – A quantitative high throughput screen for small molecules that induce DNA re-replication in MCF 10a normal breast cells | MCF 10A DNA re-replication, Hoechst nuclear intensity, 48 h | Potency, µM (titrated, usually from 46.1 µM), inactives show at the top dose activity, positive = re-replication, hits mostly activators | actives 2.9% (n = 350,000); note: potency is the fitted concentration of half-maximal effect; % of control where 0% means no effect; nearly all actives have a fitted effect of over 50% in size
SW480 rereplic – A quantitative high throughput screen for small molecules that induce DNA re-replication in SW480 colon adenocarcinoma cells | SW480 DNA re-replication, Hoechst DNA content imaging, 48 h | Potency, µM (series often up to 46.1 µM), for the others: at the highest dose re-replication activation, actives largely listed as activators | actives 1.8% (n = 340,000) | AID 624297, 2012; note: potency is the fitted concentration of half-maximal effect; % of control where 0% means no effect; nearly all actives have a fitted effect of over 55% in size
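Image-based DNA-content assay: after two days of treatment, nuclei were labelled with the DNA dye Hoechst and imaged, and hits were compounds raising the count of nuclei showing high fluorescence intensity.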
* = called active by the depositor; i = inactive; u = inconclusive; x = no result given. Most compounds without a hit are left out; they make up all but 7.6% or so of the library. Unless noted, calls come from the whole dose curve; as a rule, active = well fitted curve in the direction sought with a large enough effect; inconclusive = small, poorly fitted or top-dose-only effect, or another doubt; inactive = no such curve, though single readings can be large; an effect the other way counts as inactive or inconclusive.

SMILES	KCNH2 WT inh	KB-3-1 cytotox	KB-V1 MDR tox	KCNH2 3.1 inh	MCF10A rereplic	SW480 rereplic
COc1cccc(-c2nnc3n2N=C(c2cc(OC)ccc2OC)CS3)c1	1	i	i	1	u	-3%
COc1ccc(-c2n[nH]c(C)c2-c2cnn(-c3ccccc3)c2)c(O)c1	-24	i	u	1	21µM*	u
S=C1SCN(Cc2ccco2)CN1Cc1ccco1	2	i	i	3	u	13µM*
CCCc1cc(NCCOCCO)n2c(nc3ccccc32)c1C#N	-4	i	i	13	x	x
Cc1csc(NC(=O)c2sc3nc(-c4cccs4)ccc3c2N)n1	1	i	21µM*	9	1%	u
O=C(NCc1ccc2c(c1)OCO2)C1CCN(c2ncccn2)CC1	6	i	u	-5	5%	-3%
COc1cc(C(C)=O)ccc1OCC(O)CNCC(O)c1ccccc1 (stereo unspecified)	1	i	i	-6	-4%	6%
O=C(COC(=O)/C=C/c1ccccc1)NCCc1ccc(F)cc1	20	i	i	34	1%	-6%
Nc1ncnc(Sc2ncccn2)c1[N+](=O)[O-]	-12	3.7µM*	u	6	u	u
COCCCN(Cc1ccco1)C(=O)c1cc2c(s1)-c1ccccc1OC2	x	u	10µM*	x	x	x
COCCCn1cc(C(=O)c2cc(OC)ccc2OCC(=O)N2CCCCC2C)cc(C#N)c1=O (stereo unspecified)	1	i	i	17	-4%	-5%
COc1ccc(NC(=S)Nc2ccc(OCc3ccccc3)cc2)c(OC)c1	-1	u	16µM*	-11	9%	12%
O=C(CSc1nc2cc(Cl)ccc2c(=O)n1Cc1ccco1)Nc1ccc(S(=O)(=O)N2CCOCC2)cc1	-15	i	i	-75*	-4%	5%
COc1ccccc1-n1cc(-c2ccc(Br)cc2)[nH]c1=S	-1	i	i	5	14%	u
CCCCOc1cccc(-c2nnc(NC(=O)CSc3ccc(C)cc3)s2)c1	-6	i	i	4	0%	17%
Cc1cccc(CNC(=O)c2ccc(NC(=O)N3CCSc4ccccc43)cc2)c1	x	i	i	x	x	x
COCCCNC(=O)c1cc(Cc2ccccc2)sc1N	x	i	i	x	x	x
CCOc1cc(NC(=O)c2ccccc2OC)c(OCC)cc1NC(=O)c1ccccc1	-11	u	i	-4	u	15µM*
Cc1ccc(-n2c(SCC(=O)NCc3ccco3)nnc2-c2cccnc2)c(C)c1	1	i	21µM*	12	8%	20%
CCCCNc1nc2cccnc2s1	-2	i	i	-130*	-2%	u
OCC1(CCOc2ccccc2)CCN(C2Cc3ccccc3C2)CC1	15	i	i	-77*	18µM*	0%
CCc1ccc(Nc2nnc(SCC(=O)Nc3cccnc3Cl)s2)cc1	-6	i	16µM*	-1	1%	6%
Cc1ccc(-c2csc3nc[nH]c(=S)c23)cc1C	u	u	13µM*	-10	u	u
CCOC(=O)C1=C(N)Oc2cc(O)ccc2C1c1cccc(Cl)c1 (stereo unspecified)	-6	u	u	-2	5.8µM*	u
CC(NCCC(c1ccccc1)c1ccccc1)c1ccccc1 (stereo unspecified)	7	i	u	-22	u	7.3µM*
SMILES	KCNH2 WT inh	KB-3-1 cytotox	KB-V1 MDR tox	KCNH2 3.1 inh	MCF10A rereplic	SW480 rereplic
Cc1ccccc1N=C/C=C1\N(C)c2ccccc2C1(C)C	-4	i	23µM*	-4	u	u
CN(CC1CCCO1)S(=O)(=O)c1ccc(C(=O)Nc2ccc(S(N)(=O)=O)cc2)cc1 (stereo unspecified)	6	i	i	21	-2%	1%
COc1ccc(CN2CCC(C(=O)Nc3ccc(Oc4cccnc4)cc3)CC2)c(C)c1C	5	i	i	-74*	21%	-6%
COc1ccc([C@H]2C[C@H](O)[C@@H](n3cc(C4CC4)nn3)CN2CC2CCCCC2)cc1	-5	i	u	4	x	x
COC(=O)c1ccccc1NC(=O)CN1CCC(n2nnc3cc(F)ccc32)CC1	4	i	i	-8	2%	-3%
CCOc1ccc(NC(=O)CN2CCN(CC(=O)c3ccc(OCC)cc3)CC2)cc1	18	i	i	-49	u	1%
CCN1CSC(=S)N(Cc2ccccc2)C1	-1	u	i	11	u	18µM*
CC(=NNC(=S)N1CCCCC1)c1cccc(C)n1	-7	0.23µM*	u	-3	u	u
CCn1c(C)cc2c(c1=O)C(c1ccccc1)C(C(=O)OC)=C(N)O2 (stereo unspecified)	0	i	i	7	16µM*	1%
CCOc1ccc(NC(=O)CN(C)C(=O)CCCOc2ccc(Br)cc2)cc1OCC	-5	i	u	5	24%	15%
CCCCCCNC(=O)O[C@H]1Cn2c(=O)ccc(=O)n2[C@@H]2CN(S(=O)(=O)c3ccc(C)cc3)C[C@]12O	15	16µM*	i	-4	x	x
CN(C)S(=O)(=O)c1ccc(N2CCCC2)c(C(=O)Nc2nccs2)c1	43	i	u	-13	6%	-46%
CC(=O)Nc1nc2cc3c(cc2s1)OCCO3	-4	u	i	8	-2%	2%
COc1ccc(C(=O)NCc2ccc3[nH]c(C)cc3c2)cc1OC	18	i	i	-11	4.6µM*	75%
CCC(=O)N1CCc2cc(S(=O)(=O)CCC(=O)NCc3ccco3)ccc21	1	u	i	7	8.2µM*	u
